Data as given in PubChem BioAssay (NCI).
About 79,000 compounds went through this panel and 15% of them were active in at least one assay; those are over-represented in the sample as a whole. A number with no mark means an inactive call. Calls of active or inactive are those of the source. No stated cut-off is given here; in the data, active means growth inhibition above about 70%; inactive means the rest.

What was measured:
[1] = NCI Yeast Anticancer Drug Screen. Data for the rad50 strain (AID 155);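 further: 0% = growth of vehicle-only cultures of the same strain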; conditions: S. cerevisiae rad50 strain growth inhibition; at 50.0 µM; active compounds read high
Summary of the method: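 Yeast carrying a defined DNA repair defect were exposed to test compounds, and growth was compared with vehicle-treated controls to give percent inhibition.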

[2] = NCI Yeast Anticancer Drug Screen. Data for the mec2-1 strain (AID 157); conditions: S. cerevisiae mec2-1 strain, at 50.0 µM, active compounds read high
Summary of the method: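 Mutant yeast (mec2-1) grown with compound; growth inhibition relative to vehicle control reported.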

[3] = NCI Yeast Anticancer Drug Screen. Data for the sgs1 mgt1 strain (AID 161);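 further: 0% = growth of cultures given vehicle only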; conditions: S. cerevisiae sgs1 mgt1 strain, at 50.0 µM, active compounds read high
Summary of the method: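 Growth of a repair-deficient yeast mutant was monitored after compound treatment and expressed as inhibition relative to vehicle-treated cultures.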

[4] = NCI Yeast Anticancer Drug Screen. Data for the cln2 rad14 strain (AID 165);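 further: 0% = growth equal to vehicle treated cultures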; conditions: S. cerevisiae cln2 rad14 strain, at 50.0 µM, active compounds read high
Summary of the method: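 Readout is yeast growth inhibition versus vehicle-treated controls, using a strain with cln2 and rad14 alterations exposed to compound.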

[5] = NCI Yeast Anticancer Drug Screen. Data for the bub3 strain (AID 167); conditions: S. cerevisiae bub3 mutant strain, at 50.0 µM, active compounds read high
Summary of the method: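 Compounds were applied to a genetically altered yeast strain carrying a cell-cycle control defect. Growth inhibition was scored against vehicle-treated controls.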

[6] = NCI Yeast Anticancer Drug Screen. Data for the mlh1 rad18 strain (AID 175); conditions: S. cerevisiae mlh1 rad18 strain growth inhibition; at 50.0 µM; active compounds read high
Summary of the method: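 Genetically defined yeast (DNA repair-deficient) exposed to compounds; growth inhibition determined relative to vehicle.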

| SMILES | growth inhibition [1] [%] | growth inhibition [2] [%] | growth inhibition [3] [%] | growth inhibition [4] [%] | growth inhibition [5] [%] | growth inhibition [6] |
| --- | --- | --- | --- | --- | --- | --- |
| N#CC(C#N)=CNc1cccc(Cl)c1 | 34 | 9.8 | 29.2 | 9.45 | -1.05 | 18.5% |
| CC(C)=CCCC(C)C1CCC2C3CC=C4CC(O)CCC4(C)C3CCC12C (configuration not stated) | 34.5 | 45 | 48.2 | 34.4 | 12.9 | 72.3% (active) |
| O=S(=O)(O)c1cccc2cccc(Nc3ccccc3)c12 | -0.5 | 0.35 | 8.85 | -33.1 | -14.8 | 25.4% |
| O=C(CN1CCCCC1)NC(=O)c1ccccc1 | -8.8 | -11.6 | -7.8 | -9.15 | 0.65 | -7.5% |
| Cc1ccccc1N1C(N)=C(C#N)C(C#N)(C#N)C1c1ccccc1 (configuration not stated) | 8.8 | 22.2 | -14.6 | -10.6 | -12.4 | 87.8% (active) |
| N=c1ccc([N+](=O)[O-])cn1O | 13.4 | 11.7 | -2 | -41.5 | -2.8 | 1.95% |
| CCOc1ccc(NC(=O)/C(CC(=O)c2sc(Nc3ccc(C)cc3)nc2C)=N\NC(N)=S)cc1 | -33.3 | 3.15 | 8.95 | -49.6 | -11.4 | -35.5% |
| N#C/C(C(N)=O)=C1\CCCc2sccc21 | -13.3 | 5.9 | -6.3 | -30.1 | -4.75 | 3.4% |
| O=C(O)c1cccc(O)c1C(=O)O | 29.2 | -3.4 | 21.9 | 21.2 | 0.75 | 33.9% |
| CCOC(=O)c1cnc(-n2[nH]c(C)c(CCO)c2=O)[nH]c1=O | -11.2 | -46.9 | -33.1 | -6.15 | -8.9 | -37% |
| Nc1cc(Cl)nc(Cl)n1 | 1.5 | -25.6 | 2.45 | 10.1 | -19.4 | 3.8% |
| CCOC(=O)Nc1ccn(C2OC(COC(C)=O)C(OC(C)=O)C2OC(C)=O)c(=O)n1 (configuration not stated) | 19.9 | -11.4 | 15.1 | -46.4 | -1.9 | 8.3% |
| Cc1cccc(NC(=O)COc2c(C)cc(Cl)cc2Cl)c1 | 23.8 | 15.5 | 38.2 | 0.45 | 38 | 14.8% |
| N.N.N.N.N.O=S(=O)([O-])S(=O)(=O)[O-].[Co+3] | 9.15 | 16.4 | 13 | 23.2 | -2.05 | -9% |
| NC(=O)C(=O)N/N=C(\CC1(O)C(=O)Nc2ccccc21)c1ccc2ccccc2c1 (configuration not stated) | 17.4 | 16.5 | 7.5 | 48.5 | 35 | 12.1% |
| NCCCCC(N)C(=O)NCCNc1ccc(NCCNC(=O)C(N)CCCCN)c2c1C(=O)c1ccccc1C2=O (configuration not stated) | 11.5 | 7.4 | 1.45 | -4.85 | -21.5 | -19.1% |
| COc1cccc(CCN(CCOC(N)=O)CCOC(N)=O)c1OC | -10.1 | -5.25 | 2.9 | -7.35 | -4.85 | -2.65% |
| C1CCN(CCC2CCCCN2)CC1 (configuration not stated) | -23.4 | -32.4 | -41.6 | -33.2 | -37.8 | -28% |
| CC(C)CC(NC(=O)C(COC(C)(C)C)NC(=O)C(CSC(c1ccccc1)(c1ccccc1)c1ccccc1)NC(=O)OC(C)(C)C)C(=O)OC(C)(C)C (configuration not stated) | -16.1 | 11.9 | -1.75 | -16.6 | -13.9 | 8.05% |
| O=C1CCCCCC1 | 9.95 | -8.9 | 11.2 | -19.2 | -4.45 | 3.4% |
| O=C(Cc1ccccc1)NC(=O)Nc1ccccc1 | -7.5 | -10.2 | -8.4 | -0.15 | -3.1 | 0.4% |

| SMILES | growth inhibition [1] [%] | growth inhibition [2] [%] | growth inhibition [3] [%] | growth inhibition [4] [%] | growth inhibition [5] [%] | growth inhibition [6] |
| --- | --- | --- | --- | --- | --- | --- |
| CCCCc1c(O)nc(NCCCC(N)C(=O)O)[nH]c1=O (configuration not stated) | -9.55 | -13.8 | -7.2 | -28.9 | -4.6 | -17.8% |
| CCOC(=O)Nc1cccc(F)c1 | -10.9 | 14.7 | 22.9 | -44.6 | -21.1 | -0.5% |
| CC(C)=CCSC(N)N | 14.4 | 21.1 | 24.1 | 9.35 | 17.4 | -1.7% |
| CCOC1OC(C2COC(=O)O2)C(O)C1O (configuration not stated) | 15.8 | 10.6 | -3.85 | -71.2 | 7.4 | -3% |
| O/N=C1/C(=C/c2ccc(F)cc2)CCCC1C(NO)c1ccc(F)cc1 (configuration not stated) | -3.9 | -22.1 | -8.05 | 3.35 | -6 | -17.7% |
| CN1CCN(Cc2oc(CO)cc(=O)c2O)CC1 | -3.8 | -22.9 | 5.2 | 12.2 | 16.8 | -7.65% |
| CCCN=C1NS(=O)(=O)c2ccccc21 | 8.35 | -14.8 | -15.3 | -11.8 | -7.55 | -7.7% |
| CSc1c(C)c(C)nn1-c1ccccc1 | -8.35 | -7.6 | 9.45 | -1.4 | 1.35 | -5.75% |
| OC/C=C(\I)CCCOCOCc1ccccc1 | -14.4 | -4.35 | -7.35 | -18.4 | -10.5 | -36.2% |
| C[N+](C)(CCOc1ccccc1)Cc1ccccc1 | 55 | 25.8 | 39.3 | 26.8 | 48 | 31.5% |
| CN(C(=O)C1C2c3ccccc3C(c3ccccc32)C1C(=O)N(C)c1ccccc1)c1ccccc1 (configuration not stated) | 29.4 | 1.3 | 22.4 | -39 | 1.1 | 21.9% |
| O=C1/C(=C\C=C\c2ccccc2)CCC/C1=C/C=C/c1ccccc1 | 15.3 | 5.05 | 5.7 | 20.8 | 34 | 3.1% |
| CCOC(=O)NC(Nc1cc(Cl)ccc1OC)(C(F)(F)F)C(F)(F)F | 2.5 | -10.5 | -26.1 | 9.65 | 6.85 | -5.2% |
| OCC(O)CS (configuration not stated) | -15.2 | 0.1 | -4.8 | 36.1 | -4.5 | -15.5% |
| COc1cc(C(=O)O)c(Br)c(OC)c1OC | -1.55 | 20.1 | 2.55 | -12.7 | 42.9 | 1% |
| CCOC(=O)C(CC(c1ccc2c(c1)OCO2)C(C(=O)OCC)[N+](=O)[O-])C(=O)OCC (configuration not stated) | 61.2 | 23.9 | 58.6 | 27.3 | 15.6 | 39.3% |
| O=[N+]([O-])c1cccc(C2CC(c3ccccc3)=NN2c2ccccc2)c1 (configuration not stated) | 2.9 | -2.05 | 0.25 | -9.4 | 10.4 | -7.3% |
| CC1CC/C(=C\c2ccccc2)C(=O)/C1=C/c1ccccc1 (configuration not stated) | 22.2 | -11.1 | 13.8 | 9.45 | 30.2 | 28.8% |
| COc1cc2c(cc1OC)C(NC(C)C)CCCC2 (configuration not stated) | -7.6 | 9.35 | -13.8 | -23.6 | -7.7 | -6.9% |
| S=C1SC(=Nc2ccccc2)C(=Nc2ccccc2)N1c1ccc2ccccc2c1 | 8.2 | 8.75 | 28.5 | 12.8 | 27.9 | 24.1% |
| CC(=O)N(C)N=Nc1ccc(Cl)cc1 | 10.4 | 11.7 | 2.05 | -17.6 | 3.8 | 15.9% |
